Reference: PubChem BioAssay AID720582 (The Scripps Research Institute Molecular Screening Center, 2013)
Hit rate of the full screen: of about 370,000 compounds, about 2,300 (0.62%) were called active.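 Rule for the calls: active = inhibition above a per-campaign cutoff equal to the mean of compounds falling between control-based bounds plus 3 SD (cut at about 20% in these data); inactive = the rest.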 The full list was thinned out, with actives kept by preference.

Each compound was assayed against Disintegrin and metalloproteinase domain-containing protein 10 (Homo sapiens) (UniProt O14672) (assay: human ADAM10 inhibitors, primary screen, biochemical, QFRET, HTS (AID 720582;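 note: 0% = DMSO wells while the 100% control is not disclosed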)). Settings: recombinant ADAM10, EDANS/DABCYL FRET peptide cleavage, 3 h; at 7 µM; stronger effect = higher value.
Disintegrin and metalloproteinase domain-containing protein 10 (Homo sapiens), sequence (O14672 214-748 limits assumed): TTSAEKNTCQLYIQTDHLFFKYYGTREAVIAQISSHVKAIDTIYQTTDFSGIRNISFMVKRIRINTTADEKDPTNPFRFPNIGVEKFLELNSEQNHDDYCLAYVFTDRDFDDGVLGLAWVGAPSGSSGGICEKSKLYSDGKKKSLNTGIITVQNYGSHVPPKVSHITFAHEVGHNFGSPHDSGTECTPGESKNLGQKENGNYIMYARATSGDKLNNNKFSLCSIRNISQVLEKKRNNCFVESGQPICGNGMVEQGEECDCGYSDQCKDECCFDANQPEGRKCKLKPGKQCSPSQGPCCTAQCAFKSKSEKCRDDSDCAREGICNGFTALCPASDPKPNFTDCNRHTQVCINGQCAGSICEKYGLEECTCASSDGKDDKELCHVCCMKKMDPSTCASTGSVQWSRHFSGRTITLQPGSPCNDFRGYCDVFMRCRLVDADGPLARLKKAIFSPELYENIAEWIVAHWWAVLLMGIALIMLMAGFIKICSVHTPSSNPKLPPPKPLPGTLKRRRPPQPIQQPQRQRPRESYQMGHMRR

| Compound | inhibition |
| --- | --- |
| Cc1ccc(-n2c(SCC(=O)Nc3cccc4ccccc34)nnc2-c2ccco2)cc1 | 9.63% (inactive) |
| COc1ccc(C(C(=O)NC2CCCCC2)N(C(=O)CCl)c2ccccc2Cl)cc1 (stereo not given) | -8.69% (inactive) |
| NC(=O)c1ccccc1N(Cc1ccccc1)S(=O)(=O)c1ccccc1 | 14.4% (inactive) |
| O=C(c1c[nH]c2ccccc12)N1CCC(Oc2cccnc2)CC1 | 1.42% (inactive) |
| C#CCN([C@H](C(=O)OC)C(C)CC)S(=O)(=O)c1ccccc1Br (stereo not given in full) | 5.73% (inactive) |
| O=Cc1cn(CCOc2ccc(F)cc2)c2ccccc12 | 20.7% (active) |
| CCCSc1nc(NCc2ccco2)c2c3c(sc2n1)COC(C)(CC)C3 (stereo not given) | -57.9% (inactive) |
| CCCC(O)(CCC)C(=O)NN(C(=O)CCl)c1cccc(C)c1 | -8.56% (inactive) |
| c1ccc(C2CNCc3c2ccc2ccccc32)cc1 (stereo not given) | -2.76% (inactive) |
| O=C1[C@H]2[C@@H](c3ccc(F)cc3)N3C(=O)N(c4ccc(C(F)(F)F)cc4)C(=O)[C@@]3(Cc3ccccc3)[C@H]2C(=O)N1C1CCCCC1 | 22.2% (active) |
| CCC(=O)c1c(CC)c2n3c1=CC[C@H]3CC(Br)C=2 (stereo not given in full) | -7.64% (inactive) |
| C=CC[C@@H](Cc1ccc(F)cc1)C(=O)OC[C@H]1CCCN1C(=O)[C@H](CC=C)CC(=O)N(CCO)Cc1ccccc1 | -2.18% (inactive) |
| CCOC(=O)[C@@]12CCC3=C1N(CCC3)C(=O)[C@H](CC(=O)N1CCN(C(=O)c3ccco3)CC1)C2 | 0.02% (inactive) |
| O=C(COC(=O)CCc1nc2ccccc2c(=O)[nH]1)Nc1ccc(N2CCOCC2)cc1 | 0.32% (inactive) |
| CCOC(=O)[C@]12CCCC3=C1N(CCC3)C(=O)[C@@H](CC(=O)NCc1cccs1)C2 | -1.3% (inactive) |
| Fc1ccc2nc(COCc3nc4ccc(F)cc4[nH]3)[nH]c2c1 | 2.8% (inactive) |
| CSc1ccccc1NC(=O)Cc1ccc(Br)cc1 | 2.92% (inactive) |
| CCN(c1ccc(NC(=O)COC(=O)CCc2nc3ccccc3n2-c2ccccc2)cc1)C(C)C | 15.2% (inactive) |
| Cc1cc(C)n2ncc(C(=O)Nc3ccc4c(c3)OCCO4)c2n1 | -3.85% (inactive) |
| C=CCN1C(=O)[C@@H](CC(=O)NCCCOCCCC)[C@]2(C(=O)OCC)CCCCC/C=C/12 | -1.99% (inactive) |
| COC(=O)[C@]12C[C@H](CC(=O)NCc3cccs3)C(=O)N(CCc3ccc(OC)c(OC)c3)C1=C[C@H](C(C)C)O[C@@H]2C1CC1 | -6.09% (inactive) |
| CCC1(C)Cc2c(sc3nnn(CC(=O)Nc4ccc(Cl)cc4)c(=O)c23)CO1 (stereo not given) | 20.1% (active) |
| COc1cc(NS(=O)(=O)c2ccc(NC(=S)NC(=O)c3ccccc3)cc2)nc(OC)n1 | 6.57% (inactive) |
| COc1cccc(NC(=O)CN2CCN(c3nc(-c4cccc(OC)c4)cs3)CC2)c1 | 21.4% (active) |
| CCOC(=O)[C@]12CCCCC/C=C\1N(Cc1ccc(OC)cc1)C(=O)[C@H]2CC(=O)N1CCOCC1 | 3.26% (inactive) |

| Compound | inhibition |
| --- | --- |
| O=C(O)COc1ccc(/C=N/O)cc1Br | 3.83% (inactive) |
| O=C(NCCCc1ccccc1)[C@H](Cc1ccccc1)NC1(C(=O)NCCc2c[nH]c3ccccc23)CCC1 | 10.8% (inactive) |
| C#CCN(C[C@@H]1[C@@H](OC(=O)NC2CC2)[C@@H](OC(=O)NC2CC2)Cn2c(=O)ccc(=O)n21)S(=O)(=O)c1ccc(C)cc1 | -5.52% (inactive) |
| COc1ccc(-n2c(SCC(=O)Nc3ccc4cn[nH]c4c3)nnc2-c2cccnc2)cc1 | 3.52% (inactive) |
| COc1ccc(Cl)cc1NC(=O)CN(C)C(=O)CNC(=O)C12CC3CC(CC(C3)C1)C2 | 0.24% (inactive) |
| CCCCC(=O)NNC(=S)NC(=O)C(c1ccccc1)c1ccccc1 | 7.07% (inactive) |
| O=C(NCCC1=CCCCC1)C1CCN(S(=O)(=O)c2ccc(Cl)s2)CC1 | -5.18% (inactive) |
| O=C(C1CCN(S(=O)(=O)c2ccccc2)CC1)N1CCN(C2CCCCC2)CC1 | -10.1% (inactive) |
| Cc1cccc(C(=O)Nc2c(-c3ccc(F)cc3)nc3ncccn23)c1 | -329% (inactive) |
| COc1cccc(C2CC(c3ccccc3)=NN2S(=O)(=O)c2ccccc2)c1OC (stereo not given) | 29.9% (active) |
| O=C(CSCc1ccc(Br)cc1)Nc1ccc(S(=O)(=O)N2CCCCCC2)cc1 | 24.1% (active) |
| CC(C)(C)c1ccc(CSc2nnc(-c3cccs3)o2)cc1 | -4.29% (inactive) |
| O=C(c1cccc(C(F)(F)F)c1)N1CC[C@H]2[C@H](CCCN2Cc2cc(F)cc(F)c2)C1 | -2.92% (inactive) |
| COC(=O)CN1C(C)=Nc2ccc(Br)cc2C1c1ccccc1 (stereo not given) | -0.34% (inactive) |
| COc1ccc(/C=C/C(=O)OCC(=O)N2CCN(S(=O)(=O)c3ccc(C)cc3C)CC2)cc1OC | -21.9% (inactive) |
| O=C(Oc1cccc(N2C(=O)C3C4c5ccccc5C(c5ccccc54)C3C2=O)c1)c1ccco1 (stereo not given) | 20.3% (active) |
| CCCC(=O)n1nc(NCc2ccc(OC)cc2)nc1NCc1ccc(OC)cc1 | 21.3% (active) |
| O=C1CC(c2ccc3c(c2)OCO3)N=C2N(CC3CC3)C/C(=C/c3ccccc3)N12 (stereo not given) | -2.63% (inactive) |
| COc1cccc(CNC(=O)C2CCCN(c3nc4ccccc4o3)C2)c1OC (stereo not given) | 2.5% (inactive) |
| CC(C)CSc1nnc(-c2cccnc2)n1Cc1ccccc1 | -2.15% (inactive) |
| CCOc1ccc(NC(=O)COc2ccc(S(=O)(=O)N3CCCC3)cc2)cc1 | 4.99% (inactive) |
| Cc1ccc(OCC(=O)Nc2ccc(C(=O)O)cc2NC(=O)COc2ccc(C)c(C)c2)cc1C | -2.89% (inactive) |
| CC1CCCC(C)N1C(=O)CN1CCN(c2nc(-c3ccc(F)cc3)cs2)CC1 (stereo not given) | 1.47% (inactive) |
| Cc1ccc(NC(=O)COC(=O)CNC(=O)c2ccc(Cl)cc2Cl)cc1S(=O)(=O)N1CCOCC1 | 7.22% (inactive) |
| C=CS(=O)(=O)N(Cc1nnn(Cc2ccccc2)c1Br)[C@H](C(=O)OC)C(C)C | 5.21% (inactive) |

| Compound | inhibition |
| --- | --- |
| O=C(NCCNc1ccc([N+](=O)[O-])cc1)c1cccc2c(Br)cccc12 | -54.2% (inactive) |
| Cc1ccc(CN2CCCCC(NC(=O)C3CCCCC3)C2=O)cc1 (stereo not given) | -0.65% (inactive) |
| COC(=O)[C@H](C(C)C)N1CCc2nnn(Cc3ccc(C)cc3)c2-c2ccccc2S1(=O)=O | 5.83% (inactive) |
| Cc1nc2ccc(C(=O)N3CCN(C(=O)C(C)(C)C)CC3)cc2n1C1CCCC1 | 1.94% (inactive) |
| NS(=O)(=O)c1ccc(CCNC(=O)c2ccc(Cl)cc2[N+](=O)[O-])cc1 | -0.8% (inactive) |
| Cc1ccccc1CN1CCCCC(NC(=O)c2cccc(C#N)c2)C1=O (stereo not given) | -1.06% (inactive) |
| Cc1ccc(S(=O)(=O)N2CCC(N3CCCCCC3)CC2)cc1 | 3.62% (inactive) |
| O=C(NN1C(=O)C2C3C=CC(O3)C2C1=O)c1ccccc1 (stereo not given) | 1.76% (inactive) |
| O=C(CSC1=NCCS1)Nc1nc(-c2ccccc2)cs1 | 20.3% (active) |
| Cc1csc(NC(=S)Nc2cccc(Cl)c2)n1 | 23.1% (active) |
| COc1ccc(C(=O)NN2C(=O)C3C(c4ccccc4)C=CC(c4ccccc4)C3C2=O)cc1 (stereo not given) | 24.9% (active) |
| COc1ccc(-n2c(SCC(=O)Nc3ccc(C)c(Cl)c3)nc3ccccc3c2=O)cc1 | -4.98% (inactive) |
| CCOC(=O)C1CCN(C(=O)C(C)(C)NC(=O)Nc2ccccc2Cl)CC1 | -4.18% (inactive) |
| O=C(NCC1COc2ccccc2O1)c1ccc(NC(=O)c2cc(F)ccc2F)cc1 (stereo not given) | -8.24% (inactive) |
| COc1ccc(Cl)cc1NC(=O)COC(=O)c1ccc(Br)o1 | -6.92% (inactive) |
| COc1ccc(-c2cc(-c3nnc(SCc4ccc([N+](=O)[O-])cc4)n3N)[nH]n2)cc1 | 0.29% (inactive) |
| C[C@H](C(=O)N(C)c1ccccc1)[C@@H](O)c1ccc(Cl)cc1 | 2.56% (inactive) |
| Oc1oc(-c2ccccc2Br)nc1/C=N/c1ccccn1 | -33.4% (inactive) |
| Cc1ccc(OCc2nnc(SC/C=C/c3ccccc3)n2Cc2ccco2)cc1 | 21.3% (active) |
| Cc1sc2nc(SCC(=O)c3ccc(O)c(O)c3)n(Cc3ccco3)c(=O)c2c1C | 15.9% (inactive) |
| O=C(NC(Cc1c[nH]c2ccccc12)C(=O)N/N=C/c1ccc(Br)cc1)c1cccs1 (stereo not given) | 28.1% (active) |
| N#Cc1nc(Cc2cccc3ccccc23)oc1NCc1ccc2c(c1)OCO2 | 22.7% (active) |
| COc1cccc(NC(=O)C2c3cc(OC)c(OC)cc3C(=O)N(C)C2c2cccnc2)c1 (stereo not given) | -5.09% (inactive) |
| Cc1ccc(NC(=O)c2nc[nH]c2C(=O)N[C@@H](CCCCNC(=O)OC(C)(C)C)C(=O)OC(C)(C)C)cc1 | 22.4% (active) |
| CC(CCN1CCC(C(O)(c2ccccc2)c2ccccc2)CC1)Oc1ccc(C(F)(F)F)cc1 (stereo not given) | 5.96% (inactive) |
